Source: ChEMBL document CHEMBL5606458, “ASAP - ZIKV NS2B-NS3 protease fluorescence single point” (2024)
The whole screen tested about 2,700 compounds, of which about 160 (5.9%) showed an effect of 50% or more. Shown is part of a subset that was picked to be rich in strong results.

Target: Nonstructural protein 3 (Zika virus) (UniProt A0A024AXB9)
[1] = PRVABC59, Concentration 50.0 uM, Number of replicates 1.0
[2] = PRVABC59, Concentration 15.0 uM, Number of replicates 1.0

Nonstructural protein 3 (Zika virus), sequence (A0A024AXB9 as listed by the source): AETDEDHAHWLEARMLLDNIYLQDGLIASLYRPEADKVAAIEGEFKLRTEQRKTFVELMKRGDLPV

`Cc1cc(CO)c2cccc(Cc3ccccc3C(=O)N3CCO[C@@H](CN)C3)c2n1` was tested. Which inhibition (PRVABC59, Concentration 99.9 uM, Number of replicates 2.0, Standard deviation 2.9992587541792743 %) did it give?
The inhibition was -6.8%.

Which inhibition [1] does the source give for `O=Cc1ccc(N2CCC(C(=O)Nc3cc(Cl)c(F)cc3F)CC2)cc1` here?
Its inhibition is 26.1%.

How did the inhibition [2] turn out when `COc1ccccc1N1CCN(C(=O)c2cc(Cl)ccc2NS(=O)(=O)c2ccc(Oc3ccccc3Cl)cc2)CC1` was run?
The inhibition was 8.47%.

`O=Cc1ccc(N2CCC(C(=O)Nc3ncc(F)cc3Br)CC2)cc1` was tested. Which inhibition [1] did it give?
The inhibition was 19.1%.

Which results are given for `C[C@@H](NC(=O)OCc1ccccc1)C(=O)Nc1cccc(CN)c1`?
inhibition (PRVABC59, Concentration 49.5 uM, Number of replicates 2.0, Standard deviation 0.22300909071478295 %): -5.65%; inhibition (PRVABC59, Concentration 99.01 uM, Number of replicates 2.0, Standard deviation 0.06482809074333463 %): -3.85%; inhibition (PRVABC59, Concentration 198.0 uM, Number of replicates 2.0, Standard deviation 0.9413049329503056 %): -1.69%

With `CCOc1ccc(CNC(=O)c2cc(Cl)ccc2NS(=O)(=O)c2ccc(Oc3ccccc3Cl)cc2)cc1` as the compound, how does the inhibition [2] read?
The inhibition was 30.8%.

How did the inhibition (PRVABC59, Concentration 49.95 uM, Number of replicates 2.0, Standard deviation 0.18876460771228748 %) turn out when `Cc1cc(CO)c2cccc(Cc3ccccc3C(=O)N3CC[C@@H](O)C3)c2n1` was run?
Its inhibition is -8.95%.

What about the inhibition (PRVABC59, Concentration 99.9 uM, Number of replicates 2.0, Standard deviation 1.2164824655212059 %) of the same compound?
The inhibition was -7.58%.

Which results are given for `Cc1cc(CO)c2cccc(Cc3cccc(C(=O)N4CC[C@@H](CO)C4)c3)c2n1`?
inhibition (PRVABC59, Concentration 49.95 uM, Number of replicates 2.0, Standard deviation 1.594011680945781 %): -6.14%; inhibition (PRVABC59, Concentration 99.9 uM, Number of replicates 2.0, Standard deviation 1.5520642713220405 %): 3.44%

Which inhibition (PRVABC59, Concentration 49.95 uM, Number of replicates 2.0, Standard deviation 0.6921367263576601 %) does the source give for `Cc1cc(CO)c2cccc(Cc3cccc(C(=O)N4CCC(C(=O)O)CC4)c3)c2n1` here?
Its inhibition is -3.78%.

What about the inhibition (PRVABC59, Concentration 99.9 uM, Number of replicates 2.0, Standard deviation 0.04719115192807187 %) of the same compound?
Its inhibition is -2.12%.

For `Cc1cc(CO)c2cccc(Cc3cccc(C(=O)N4CCC(CN)CC4)c3)c2n1`, which inhibition (PRVABC59, Concentration 49.95 uM, Number of replicates 2.0, Standard deviation 0.3303341859864401 %) is on record?
The inhibition was 94.6%.

And the inhibition (PRVABC59, Concentration 99.9 uM, Number of replicates 2.0, Standard deviation 0.3198467013777773 %)?
Its inhibition is 90.9%.

What does the source list for `Cc1cc(CO)c2cccc(Cc3ccccc3C(=O)N3CCC(C(=O)O)CC3)c2n1`?
inhibition (PRVABC59, Concentration 49.95 uM, Number of replicates 2.0, Standard deviation 1.0591789629357544 %): -4.89%; inhibition (PRVABC59, Concentration 99.9 uM, Number of replicates 2.0, Standard deviation 2.3071221964090083 %): -5.26%

For `Cc1cc(CO)c2cccc(Cc3ccccc3C(=O)N3CCC(CN)CC3)c2n1`, which inhibition (PRVABC59, Concentration 49.95 uM, Number of replicates 2.0, Standard deviation 5.668177927575499 %) is on record?
The inhibition was 56.2%.

What about the inhibition (PRVABC59, Concentration 99.9 uM, Number of replicates 2.0, Standard deviation 1.410491152712613 %) of the same compound?
Its inhibition is 37.7%.

`O=C(N[C@H]1CC(=O)N(Cc2ccccc2)C1)c1cc(Cl)ccc1NS(=O)(=O)c1ccc(Oc2ccccc2Cl)cc1` was tested. Which inhibition [2] did it give?
The inhibition was 22%.

Which results are given for `Cc1cc(CO)c2cccc(Cc3cccc(C(=O)NCc4c(C)noc4C)c3)c2n1`?
inhibition (PRVABC59, Concentration 49.95 uM, Number of replicates 2.0, Standard deviation 0.6344586798768046 %): -2.24%; inhibition (PRVABC59, Concentration 99.9 uM, Number of replicates 2.0, Standard deviation 0.2674164432987103 %): 1.65%

For `O=C(c1cc(Cl)ccc1NS(=O)(=O)c1ccc(Oc2ccccc2Cl)cc1)N1CCN(C(=O)[C@H]2COc3ccccc3O2)CC1`, which inhibition [2] is on record?
Its inhibition is 19.2%.

How did the inhibition (PRVABC59, Concentration 49.5 uM, Number of replicates 2.0, Standard deviation 1.1938974234704913 %) turn out when `Cn1cc(NC(=O)c2ccccc2C(F)(F)F)c(-c2ccccc2CO)n1` was run?
Its inhibition is -0.442%.

What about the inhibition (PRVABC59, Concentration 99.01 uM, Number of replicates 2.0, Standard deviation 1.523480341882225 %) of the same compound?
The inhibition was 1.31%.

What about the inhibition (PRVABC59, Concentration 198.0 uM, Number of replicates 2.0, Standard deviation 2.1372444344514228 %) of the same compound?
The inhibition was 2.85%.

With `Cc1cc(N)c2c(Cl)ccc(Cl)c2n1` as the compound, how does the inhibition (PRVABC59, Concentration 49.95 uM, Number of replicates 2.0, Standard deviation 14.266771188329304 %) read?
The inhibition was -9.58%.

With `Cc1cc(Cl)c2c(N)ccc(C)c2n1` as the compound, how does the inhibition (PRVABC59, Concentration 49.95 uM, Number of replicates 2.0, Standard deviation 1.4741281735170297 %) read?
The inhibition was 80.8%.

And the inhibition (PRVABC59, Concentration 99.9 uM, Number of replicates 2.0, Standard deviation 0.2024559271573544 %)?
Its inhibition is 83.6%.

Which results are given for `Cc1cc(Cl)c2cccc(N)c2n1`?
inhibition (PRVABC59, Concentration 49.95 uM, Number of replicates 2.0, Standard deviation 7.781875381379218 %): 5.79%; inhibition (PRVABC59, Concentration 99.9 uM, Number of replicates 2.0, Standard deviation 5.7320152302040395 %): 14.4%

How did the inhibition (PRVABC59, Concentration 10.0 uM, Number of replicates 1.0) turn out when `O=Cc1ccc(N2CCC(C(=O)NCc3c(F)cc(F)c(F)c3F)CC2)cc1` was run?
The inhibition was 22.5%.

`COc1ccc(CN2CCC(c3c[nH]c4cccnc34)CC2)cc1` was tested. Which inhibition (PRVABC59, Concentration 49.5 uM, Number of replicates 2.0, Standard deviation 0.21004326604655832 %) did it give?
Its inhibition is 0.598%.

And the inhibition (PRVABC59, Concentration 99.01 uM, Number of replicates 2.0, Standard deviation 0.8142417098777236 %)?
The inhibition was 6.55%.

And the inhibition (PRVABC59, Concentration 198.0 uM, Number of replicates 2.0, Standard deviation 1.1254172872302635 %)?
The inhibition was 14.8%.

With `O=Cc1ccc(N2CCC(C(=O)N(Cc3cnn(-c4ccccc4)c3)C3CC3)CC2)cc1` as the compound, how does the inhibition [1] read?
Its inhibition is 26.1%.

How did the inhibition [1] turn out when `COc1cc(NC(=O)C2CCN(c3ccc(C=O)cc3)CC2)cc(OC)c1` was run?
The inhibition was 28%.

Which inhibition [1] does the source give for `O=Cc1ccc(N2CCC(C(=O)Nc3cc(Cl)cc([N+](=O)[O-])c3O)CC2)cc1` here?
The inhibition was 93.4%.

`O=Cc1ccc(N2CCC(C(=O)Nc3cc(Cl)cc(Cl)c3O)CC2)cc1` was tested. Which inhibition [1] did it give?
The inhibition was 92.4%.

`O=Cc1ccc(N2CCC(C(=O)Nc3cc(Cl)c(O)c(Cl)c3)CC2)cc1` was tested. Which inhibition [1] did it give?
Its inhibition is 98.7%.

`O=Cc1ccc(N2CCC(C(=O)Nc3ccc(Cl)c(Cl)c3)CC2)cc1` was tested. Which inhibition [1] did it give?
Its inhibition is 22.8%.

With `O=Cc1ccc(N2CCC(C(=O)Nc3ccc([N+](=O)[O-])cc3Cl)CC2)cc1` as the compound, how does the inhibition [1] read?
Its inhibition is 39.8%.

With `O=Cc1ccc(N2CCC(C(=O)Nc3c(Cl)cc(Cl)cc3Br)CC2)cc1` as the compound, how does the inhibition [1] read?
The inhibition was 22.3%.

`O=Cc1ccc(N2CCC(C(=O)Nc3cc(Cl)c(F)c(Cl)c3)CC2)cc1` was tested. Which inhibition [1] did it give?
Its inhibition is 20.1%.

For `O=Cc1ccc(N2CCC(C(=O)Nc3ccc(O)cc3[N+](=O)[O-])CC2)cc1`, which inhibition [1] is on record?
The inhibition was 38.4%.
